# Results: PubChem BioAssay (EPA / NIEHS)
# Inconclusive results are not listed. Calls of active or inactive are those of the source. Rule for the calls: active = hit-call score of the fitted dose curve at least 0.9, where 1 is the maximum; inconclusive = response in the unintended direction; inactive = score below 0.9.
# Assay: ACEA_AR_antagonist_AUC_viability: ACEA Biosciences xCELLigence Real-Time Cell Analysis on Androgen Receptor Antagonism for Viability (AID 2283776);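 note: area under impedance growth curve at 80 h after dosing as viability; hits lower the growth signal relative to DMSO meaning cytotoxicity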
# Summary of the method: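 22Rv1 human prostate cancer cells were seeded on electrode plates, monitored overnight, then exposed to eight 1:4 dilutions from 100 uM final. Impedance-based growth kinetics at 80 h gave an AUC viability endpoint normalized to DMSO.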
Compound,outcome,AC50
CCCOC(=O)c1ccc(O)cc1,inactive,
Cc1ccc(S(=O)(=O)O)c(C)c1,inactive,
Cc1oc(-c2ccccc2)nc1CCOc1ccc(C[C@H](Nc2ccccc2C(=O)c2ccccc2)C(=O)O)cc1,,14.4 µM (active)
O=C(/C=C/c1ccc(O)cc1)CC(=O)/C=C/c1ccc(O)cc1,,28.4 µM (active)
CCCCCCCCCCCCCC[N+](C)(C)C,,6.52 µM (active)
COCC(C)O (stereo not given),inactive,
CCC(C)(C)C1CCC(O)CC1 (stereo not given),inactive,
CC[C@H](c1ccc(O)cc1)[C@@H](CC)c1ccc(O)cc1,,10.1 µM (active)
CCc1nn(C2CCCCC2)c2cc(C3(C#N)CCC(C(=O)O)CC3)ccc12 (stereo not given),inactive,
CCC(=C(c1ccc(O)cc1)c1ccc(OCCN(C)C)cc1)c1ccccc1,,5.79 µM (active)
CCCCCCCCC(=O)O,inactive,
CCCCCCC(=O)O,inactive,
CC(=O)NC1(c2cccc(F)c2)CCN(CC[C@@]2(c3ccc(Cl)c(Cl)c3)CN(c3ccccc3)C(=O)CO2)CC1,,41.5 µM (active)
ClC1=C(Cl)C(Cl)(Cl)C(Cl)=C1Cl,,68 µM (active)
C=C(C)C(=O)OCCC(F)(F)C(F)(F)C(F)(F)C(F)(F)C(F)(F)C(F)(F)F,inactive,
NC(=O)N(O)[C@@H]1C=C[C@H](Oc2cccc(Oc3ccc(F)cc3)c2)C1,,25 µM (active)
Oc1cccc(O)c1,inactive,
OC1CCCCC1,inactive,
CCCCCCCCCCCCCCCS(=O)(=O)Oc1ccccc1,inactive,
CC[C@H](C)[C@@H](C(=O)O)n1sc2ccccc2c1=O,inactive,
CCCCCCCCCCCCN1CCCC1=O,,75.5 µM (active)
Oc1cc2ccccc2c2ccccc12,,10.7 µM (active)
CCCCC(CC)COC(=O)CCCCC(=O)OCc1ccccc1 (stereo not given),inactive,
Cc1cc(C)c(O)c(C)c1,inactive,
CCOC(=O)CC(O)(CC(=O)OCC)C(=O)OCC,inactive,
COC(=O)CCCCC(=O)OC,inactive,
CCCCOCCO,inactive,
COc1cc(CCC(=O)CC(=O)CCc2ccc(O)c(OC)c2)ccc1O,,61.8 µM (active)
CCCCC(CC)COC(=O)CCCCC(=O)OCC(CC)CCCC (stereo not given),inactive,
O=[N+]([O-])c1ccc(O)cc1,inactive,
